About 7,900 targets were measured; listed, in parts, are those with a hit and a random draw of the rest. About 0.6% of all pairs of compound and target were hits.
Assays:
Experiment in all cases: log2 fold change, soluble protein after heating vs DMSO (PISA); higher = thermal stabilisation; K562 cells, 10 uM, 30 min; active = over 0.2 and 3.5 SD of the protein, either way, in both replicates (recomputed)
[1] = compound: C1=CC=C(C=C1)[C@H](COC2=CC3=C(C=C2)NC(=O)N3)NC(=O)C4=CC=CN(C4=O)CC5=CC(=C(C=C5)F)F
In short: (§1)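 Values are thermal stability changes relative to control samples and are taken from duplicates. They are stated as log2 fold changes. Before quantification by TMTpro 16plex LC-MS/MS with equalised channel sums, K562 cells at 2×10^6 cells/mL were treated with 10 μM compound for 30 min, heated in aliquots for 3 min across 48°C-58°C, pooled, extracted in PBS with 0.5% NP-40 at 4°C, and centrifuged at 21,000xg for 90 min to give the soluble supernatant.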

[2] = compound: CC1=C(SC2=C1C(=N[C@H](C3=NN=C(N32)C)CC(=O)N)C4=CC=C(C=C4)Cl)C
In short: as §1

[3] = compound: CC1=C2C(=CC=C1)N=C(N(C2=O)C3=CC=CC=C3C)CN4C=NC5=C(N=CN=C54)N
In short: as §1

[4] = compound: Cc1sc2c(c1C)C(c1ccc(Cl)cc1)=N[C@@H](CC(=O)OC(C)(C)C)c1nnc(C)n1-2
In short: as §1

[5] = compound: c1ccc([C@@H]2C[C@H]2NC2CCNCC2)cc1
In short: as §1

Measured: log2 fold change

JMJD6 isoform 3 (UniProt Q6NYC1)
inactive: [1] -0.004 | [2] 0.046 | [3] 0.055 | [4] 0.006 | [5] 0.097

MAPRE3 (UniProt Q9UPY8)
Chain of UniProt Q9UPY8 (Q9UPY8 whole entry, looked up): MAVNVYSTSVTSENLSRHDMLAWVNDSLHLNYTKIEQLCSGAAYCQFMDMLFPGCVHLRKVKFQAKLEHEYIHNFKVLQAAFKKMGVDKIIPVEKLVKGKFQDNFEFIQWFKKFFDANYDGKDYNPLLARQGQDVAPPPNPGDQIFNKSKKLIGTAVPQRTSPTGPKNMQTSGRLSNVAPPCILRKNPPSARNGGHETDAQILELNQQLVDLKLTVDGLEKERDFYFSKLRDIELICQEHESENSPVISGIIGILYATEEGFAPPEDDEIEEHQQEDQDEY
inactive: [1] -0.042 | [2] 0.011 | [3] 0.026 | [4] -0.01 | [5] -0.014

IMMT isoform 2 (UniProt Q16891)
Chain of UniProt Q16891 (Q16891 whole entry, looked up): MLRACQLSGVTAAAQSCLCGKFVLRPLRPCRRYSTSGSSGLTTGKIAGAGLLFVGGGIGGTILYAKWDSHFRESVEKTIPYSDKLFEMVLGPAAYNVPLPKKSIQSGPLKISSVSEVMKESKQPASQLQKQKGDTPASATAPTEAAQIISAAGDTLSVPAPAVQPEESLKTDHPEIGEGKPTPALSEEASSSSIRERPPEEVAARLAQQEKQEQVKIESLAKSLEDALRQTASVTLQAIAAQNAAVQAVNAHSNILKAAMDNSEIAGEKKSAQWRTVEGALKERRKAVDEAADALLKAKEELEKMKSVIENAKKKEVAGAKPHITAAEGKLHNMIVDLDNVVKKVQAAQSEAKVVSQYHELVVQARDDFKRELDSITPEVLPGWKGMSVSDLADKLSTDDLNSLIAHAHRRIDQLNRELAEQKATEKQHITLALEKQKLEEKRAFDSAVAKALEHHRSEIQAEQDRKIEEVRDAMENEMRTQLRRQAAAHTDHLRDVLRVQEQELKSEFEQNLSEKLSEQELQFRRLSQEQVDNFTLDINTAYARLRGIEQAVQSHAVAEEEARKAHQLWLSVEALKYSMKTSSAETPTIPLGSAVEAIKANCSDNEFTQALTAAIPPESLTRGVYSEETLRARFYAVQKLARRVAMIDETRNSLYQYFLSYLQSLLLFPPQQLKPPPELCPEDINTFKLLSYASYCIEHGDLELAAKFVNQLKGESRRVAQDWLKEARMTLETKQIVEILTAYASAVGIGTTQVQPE
inactive: [1] 0.021 | [2] 0.029 | [3] 0.035 | [4] 0.091 | [5] 0.033

INTS7 (UniProt Q9NVH2)
inactive: [1] -0.005 | [2] 0.086 | [3] 0.001 | [4] -0.085 | [5] -0.054

METTL18 (UniProt O95568)
Chain of UniProt O95568 (O95568 whole entry, looked up): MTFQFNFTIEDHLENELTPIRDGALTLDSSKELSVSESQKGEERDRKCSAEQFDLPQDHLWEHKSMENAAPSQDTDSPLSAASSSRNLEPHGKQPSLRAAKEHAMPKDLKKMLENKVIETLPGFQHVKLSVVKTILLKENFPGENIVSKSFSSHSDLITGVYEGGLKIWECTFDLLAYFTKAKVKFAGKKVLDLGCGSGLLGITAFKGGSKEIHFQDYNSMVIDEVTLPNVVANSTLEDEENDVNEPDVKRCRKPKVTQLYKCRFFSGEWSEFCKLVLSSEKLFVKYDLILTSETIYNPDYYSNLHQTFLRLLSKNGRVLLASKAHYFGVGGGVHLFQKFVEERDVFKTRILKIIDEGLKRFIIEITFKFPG
inactive: [1] 0 | [2] -0.027 | [3] 0.061 | [4] -0.055 | [5] 0.028

LMBRD1 (UniProt Q9NUN5)
Chain of UniProt Q9NUN5 (Q9NUN5 whole entry, looked up): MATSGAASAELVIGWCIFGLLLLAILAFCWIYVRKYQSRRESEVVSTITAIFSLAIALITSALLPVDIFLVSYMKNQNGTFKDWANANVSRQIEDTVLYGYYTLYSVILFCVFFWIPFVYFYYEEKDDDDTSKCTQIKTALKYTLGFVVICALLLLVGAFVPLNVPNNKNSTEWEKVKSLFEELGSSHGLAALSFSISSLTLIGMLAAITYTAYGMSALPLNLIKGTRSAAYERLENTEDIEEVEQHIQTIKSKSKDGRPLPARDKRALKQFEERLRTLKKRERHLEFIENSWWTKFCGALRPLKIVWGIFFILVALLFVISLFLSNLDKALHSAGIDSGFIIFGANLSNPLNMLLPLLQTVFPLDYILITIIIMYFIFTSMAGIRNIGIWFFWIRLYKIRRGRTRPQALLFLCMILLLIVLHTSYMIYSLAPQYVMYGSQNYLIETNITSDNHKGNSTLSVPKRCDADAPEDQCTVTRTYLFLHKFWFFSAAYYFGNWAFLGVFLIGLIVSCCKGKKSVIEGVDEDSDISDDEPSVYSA
inactive: [1] 0.013 | [2] 0.099 | [3] 0.143 | [4] -0.178 | [5] 0.039

MAGEA9 (UniProt P43362)
Chain of UniProt P43362 (P43362 whole entry, looked up): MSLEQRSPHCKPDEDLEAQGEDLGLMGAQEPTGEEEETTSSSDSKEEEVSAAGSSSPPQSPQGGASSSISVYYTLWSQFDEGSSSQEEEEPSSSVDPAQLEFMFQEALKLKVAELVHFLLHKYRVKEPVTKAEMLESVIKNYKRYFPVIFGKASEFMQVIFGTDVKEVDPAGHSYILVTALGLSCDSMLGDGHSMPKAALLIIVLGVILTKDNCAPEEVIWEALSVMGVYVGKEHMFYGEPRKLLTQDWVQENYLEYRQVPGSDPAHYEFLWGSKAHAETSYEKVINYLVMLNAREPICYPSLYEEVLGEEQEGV
inactive: [1] 0.046 | [2] -0.03 | [3] 0.047 | [4] -0.055 | [5] -0.067

KNTC1 (UniProt P50748)
Chain of UniProt P50748 (P50748 whole entry, looked up): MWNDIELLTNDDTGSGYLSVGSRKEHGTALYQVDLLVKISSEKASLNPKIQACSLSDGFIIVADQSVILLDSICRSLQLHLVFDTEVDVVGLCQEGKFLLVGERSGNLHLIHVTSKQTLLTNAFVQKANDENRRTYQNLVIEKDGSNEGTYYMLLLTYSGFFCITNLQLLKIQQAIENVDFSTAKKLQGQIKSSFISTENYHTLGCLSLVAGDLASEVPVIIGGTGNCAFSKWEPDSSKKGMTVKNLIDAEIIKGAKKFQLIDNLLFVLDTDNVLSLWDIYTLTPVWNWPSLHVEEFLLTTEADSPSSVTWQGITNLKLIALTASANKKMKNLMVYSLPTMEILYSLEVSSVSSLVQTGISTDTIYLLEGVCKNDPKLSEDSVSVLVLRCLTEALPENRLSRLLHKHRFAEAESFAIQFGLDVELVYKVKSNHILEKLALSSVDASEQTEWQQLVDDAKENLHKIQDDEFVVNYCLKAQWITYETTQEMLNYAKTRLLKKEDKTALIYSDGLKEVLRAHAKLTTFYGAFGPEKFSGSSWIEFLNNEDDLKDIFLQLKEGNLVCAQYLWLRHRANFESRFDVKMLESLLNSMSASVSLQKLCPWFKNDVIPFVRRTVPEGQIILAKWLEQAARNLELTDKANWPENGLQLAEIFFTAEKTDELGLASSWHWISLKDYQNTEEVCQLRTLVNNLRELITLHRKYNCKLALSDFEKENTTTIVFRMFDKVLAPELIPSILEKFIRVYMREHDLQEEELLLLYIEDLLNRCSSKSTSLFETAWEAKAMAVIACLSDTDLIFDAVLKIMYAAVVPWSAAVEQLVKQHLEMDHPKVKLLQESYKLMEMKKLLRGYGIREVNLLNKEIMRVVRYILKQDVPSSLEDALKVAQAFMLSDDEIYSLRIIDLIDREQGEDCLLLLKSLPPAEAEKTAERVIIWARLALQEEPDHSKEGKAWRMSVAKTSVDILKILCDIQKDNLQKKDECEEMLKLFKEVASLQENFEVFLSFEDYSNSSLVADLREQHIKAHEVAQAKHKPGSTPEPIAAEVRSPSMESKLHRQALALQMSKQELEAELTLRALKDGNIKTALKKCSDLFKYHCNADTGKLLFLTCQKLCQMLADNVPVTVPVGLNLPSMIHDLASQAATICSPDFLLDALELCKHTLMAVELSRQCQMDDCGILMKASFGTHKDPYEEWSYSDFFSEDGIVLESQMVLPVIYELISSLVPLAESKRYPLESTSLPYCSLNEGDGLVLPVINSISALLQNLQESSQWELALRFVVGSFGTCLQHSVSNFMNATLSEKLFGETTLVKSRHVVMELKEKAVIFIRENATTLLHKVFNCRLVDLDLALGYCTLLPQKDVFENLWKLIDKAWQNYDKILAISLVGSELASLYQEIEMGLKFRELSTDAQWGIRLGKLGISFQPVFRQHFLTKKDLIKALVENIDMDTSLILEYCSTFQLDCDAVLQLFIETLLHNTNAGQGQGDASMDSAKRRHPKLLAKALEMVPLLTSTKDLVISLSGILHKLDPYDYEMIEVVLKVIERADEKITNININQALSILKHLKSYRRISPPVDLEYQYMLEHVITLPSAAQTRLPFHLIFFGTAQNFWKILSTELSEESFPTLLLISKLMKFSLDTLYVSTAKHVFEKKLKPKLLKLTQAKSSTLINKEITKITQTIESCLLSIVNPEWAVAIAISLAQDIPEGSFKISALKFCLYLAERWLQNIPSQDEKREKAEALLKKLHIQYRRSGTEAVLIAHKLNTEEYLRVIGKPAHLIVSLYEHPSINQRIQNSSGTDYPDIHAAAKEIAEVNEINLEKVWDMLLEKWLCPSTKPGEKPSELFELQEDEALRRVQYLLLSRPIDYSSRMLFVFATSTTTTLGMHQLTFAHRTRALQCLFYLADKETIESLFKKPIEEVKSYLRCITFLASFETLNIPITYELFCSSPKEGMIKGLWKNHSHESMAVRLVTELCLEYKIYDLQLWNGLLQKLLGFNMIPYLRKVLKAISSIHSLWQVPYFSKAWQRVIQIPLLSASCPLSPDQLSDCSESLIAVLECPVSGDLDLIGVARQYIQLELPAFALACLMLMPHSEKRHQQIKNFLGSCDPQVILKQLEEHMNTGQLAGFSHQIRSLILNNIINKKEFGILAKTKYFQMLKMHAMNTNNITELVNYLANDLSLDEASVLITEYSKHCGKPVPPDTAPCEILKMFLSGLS
inactive: [1] -0.079 | [2] 0.011 | [3] 0.106 | [4] -0.011 | [5] -0.008

LUC7L2 (UniProt Q9Y383)
Chain of UniProt Q9Y383 (Q9Y383 whole entry, looked up): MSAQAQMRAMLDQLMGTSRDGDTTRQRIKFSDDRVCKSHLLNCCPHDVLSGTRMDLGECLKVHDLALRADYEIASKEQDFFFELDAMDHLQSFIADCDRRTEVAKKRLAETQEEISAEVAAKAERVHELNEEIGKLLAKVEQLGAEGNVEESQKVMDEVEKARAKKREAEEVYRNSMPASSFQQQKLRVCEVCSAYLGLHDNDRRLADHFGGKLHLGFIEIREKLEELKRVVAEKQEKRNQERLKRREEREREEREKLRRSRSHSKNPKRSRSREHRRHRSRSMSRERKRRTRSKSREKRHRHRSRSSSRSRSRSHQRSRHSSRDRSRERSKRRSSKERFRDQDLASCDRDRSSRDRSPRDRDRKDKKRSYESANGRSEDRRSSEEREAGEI
inactive: [1] 0.023 | [2] -0.044 | [3] 0.036 | [4] 0.006 | [5] 0.014

From the supplement of paper PMC10849652
